Assay results reported in PubChem BioAssay (NCATS).
Results filed as inconclusive are left out. A number with no mark means an inactive call. Active and inactive are the calls of the source. The call rests on the fitted dose curve; in most records, active means well fitted cell-killing curve with a large enough effect; inconclusive means small, poorly fitted or top-dose-only effect, or effect the other way; inactive means no such curve, though single readings can be large or run the other way.

Assay: Quantitative High-Throughput drug screen in 47 multiple myeloma cell lines against the NCATS MIPE library collection: ARP1_JJKsccF8 cell viability assay (AID 1918928; further: nearly all actives have a fitted effect of over 40% in size)
Settings: ARP1 myeloma cells viability, CellTiter-Glo ATP, 48 h; series mostly up to 45.8 µM; viability: at the top concentration
Method in brief: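 CellTiter-Glo luminescence after 48 h exposure gives viability, scaled between DMSO-only (100%) and media-only (0%) controls. Library compounds are pinned onto 500 myeloma cells per well, incubated at 37C with 5% CO2.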
Potency means the concentration at half of the fitted maximal effect.

Compound	Potency	viability
CC(C)n1cnc2c(NCCc3ccc(O)cc3)nc(-c3csc4ccccc34)nc21	14800 nM (active)	–
O=C(O)C[C@H](O)C[C@H](O)C=Cc1c(C2CC2)nc2ccccc2c1-c1ccc(F)cc1	13200 nM (active)	–
COc1cc(N2CCC(C(N)=O)CC2)ccc1Nc1nc(N)c(Cl)c(Nc2ccccc2S(=O)(=O)C(C)C)n1	1320 nM (active)	–
Cc1noc(-c2ccc(CSCCC(=O)O)cc2)c1NC(=O)OC(C)c1ccccc1Cl (stereo not given)	–	107%
COc1ccc(Nc2nccc(NCCO)n2)cc1	–	97.3%
C#CCC(Cc1cnc2nc(N)nc(N)c2n1)c1ccc(C(=O)N[C@@H](CCC(=O)O)C(=O)O)cc1 (stereo not given in full)	46.9 nM (active)	–
C[C@@H]1CC[C@@]2(OC1)OC1CC3C4CC=C5CC(O)CCC5(C)C4CCC3(C)C1[C@@H]2C (stereo not given in full)	–	99.5%
COc1cc([C@@H]2c3cc4c(cc3[C@@H](O[C@@H]3O[C@@H]5CO[C@@H](c6cccs6)O[C@@H]5[C@H](O)[C@@H]3O)[C@H]3COC(=O)[C@H]23)OCO4)cc(OC)c1O	209 nM (active)	–
CCc1c(O)cc(O)c(C(=O)c2ccc(OCCN3CCOCC3)c(OC)c2)c1CC(=O)N(CCOC)CCOC	1480 nM (active)	–
COc1cc(OC)cc(-c2ccc3ncc4ccc(=O)n(-c5ccc(N6CCNCC6)c(C(F)(F)F)c5)c4c3c2)c1	3320 nM (active)	–

Assay: Quantitative High-Throughput drug screen in 47 multiple myeloma cell lines against the NCATS MIPE library collection: ARD_JJKsccE7 cell viability assay (AID 1918929)
Settings: ARD myeloma cell line viability, CellTiter-Glo, 48 h; series mostly up to 45.8 µM; viability: at the top concentration
Method in brief: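 Approved and investigational drugs from MIPE 4.0 were added by pin tool to 500 cells per well. After 48 hours at 37C, ATP-based CellTiter-Glo luminescence indicated remaining viability.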

Compound	Potency	viability
CCOc1cc2ncc(C#N)c(Nc3ccc(OCc4ccccn4)c(Cl)c3)c2cc1NC(=O)C=CCN(C)C	662 nM (active)	–
CC(C)(N)c1ccc(-c2nc3ccccc3nc2-c2ccccc2)cc1	14800 nM (active)	–
CC(C=CC(=O)NO)=C[C@@H](C)C(=O)c1ccc(N(C)C)cc1	264 nM (active)	–
CC[C@]12C=CCN3CC[C@@]4(c5cc([C@@]6(C(=O)OC)C[C@H]7C[C@@H](C(C)(F)F)CN(Cc8c6[nH]c6ccccc86)C7)c(OC)cc5N(C)[C@H]4[C@@](O)(C(=O)OC)[C@H]1OC(C)=O)[C@@H]32	4.2 nM (active)	–
CN1C(C(=O)Nc2ccccn2)=C(O)c2sc(Cl)cc2S1(=O)=O	–	138%
CC[C@H](CC[C@@H](C)[C@H]1CC[C@H]2[C@@H]3CC=C4C[C@@H](O)CC[C@]4(C)[C@@H]3CC[C@]12C)C(C)C	–	112%
Nc1nc(=O)n([C@H]2CSC(CO)O2)cc1F (stereo not given in full)	–	92.5%
COc1ccc(C=Cc2cc(OC)c(OC)c(OC)c2)cc1NC(=O)[C@H](N)CO	11.8 nM (active)	–
CCNC(=O)Nc1ccc(-c2nc3c(c(N4CCOC[C@H]4C)n2)CCN(C2COC2)C3)cc1	1050 nM (active)	–
Cc1ccc2nc(NCCN)c3ncc(C)n3c2c1	9350 nM (active)	–
C[C@@H](Oc1ccc2[nH]nc(C=Cc3cnn(CCO)c3)c2c1)c1c(Cl)cncc1Cl	–	105%
C[C@@H]1[C@H](C)CC[C@]2(C(=O)O)CC[C@]3(C)C(=CC[C@@H]4[C@@]5(C)C[C@@H](O)[C@H](O)[C@@](C)(CO)[C@H]5CC[C@]43C)[C@@H]12	–	116%
CC(C)(O)[C@H]1CC[C@@](C)([C@H]2[C@@H](O)C[C@@]3(C)[C@@H]4C[C@H](O[C@@H]5O[C@H](CO)[C@@H](O)[C@H](O)[C@@H]5O)[C@H]5C(C)(C)[C@@H](O[C@@H]6OC[C@@H](O)[C@H](O)[C@@H]6O)CC[C@@]56C[C@@]46CC[C@]23C)O1	–	136%
O=C(C=Cc1ccc(CN(CCO)CCc2c[nH]c3ccccc23)cc1)NO	93.5 nM (active)	–
O=C(O)C[C@H](O)C[C@H](O)C=Cc1c(C2CC2)nc2ccccc2c1-c1ccc(F)cc1	4180 nM (active)	–
COc1cc(N2CCC(C(N)=O)CC2)ccc1Nc1nc(N)c(Cl)c(Nc2ccccc2S(=O)(=O)C(C)C)n1	59 nM (active)	–
Cc1noc(-c2ccc(CSCCC(=O)O)cc2)c1NC(=O)OC(C)c1ccccc1Cl (stereo not given)	–	71.7%
C[C@@H]1CC[C@@]2(OC1)OC1CC3C4CC=C5CC(O)CCC5(C)C4CCC3(C)C1[C@@H]2C (stereo not given in full)	–	146%
COc1cc(OC)cc(-c2ccc3ncc4ccc(=O)n(-c5ccc(N6CCNCC6)c(C(F)(F)F)c5)c4c3c2)c1	2640 nM (active)	–
Cc1ccc(-n2[nH]c(C)c(N=Nc3cccc(-c4cccc(C(=O)O)c4)c3O)c2=O)cc1C	–	155%
